HUVEC tox IL1B = HUVEC cytotoxicity counter-screen, IL-1B stimulated | HUVEC cell count loss, Hoechst imaging | 94,000 tested, 0.41% active | cell count reduction, % at 2 µM;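 active means cell count reduction more than 3 SD above the screen-wide mean, cut at about 70% in these data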;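 further: normalized per plate to untreated control cells as the no-loss baseline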
E-sel TNF inh = blocks E-selectin expression induced by TNF alpha; HUVEC TNFa-induced E-selectin immunofluorescence, high content; inhibition, % at 2 µM; 120,000 tested, 0.71% active;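 active means inhibition above the batch mean plus 3 SD, and confirmed as a hit on visual image review, cut at about 43% in these data; inconclusive means passes the inhibition cutoff but fails visual image review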;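 further: 0% = TNF-stimulated DMSO wells and 100% = unstimulated control wells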
NFkB transloc pot = enhances IL-1B driven NFkB nuclear translocation. HUVEC IL-1B NFkB p65 nuclear translocation imaging. activation, % at 2 µM. 94,000 tested, 0.3% active;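 active means activation above 40%, about the mean plus 3 SD, also judged a hit on visual image review; inconclusive means activation above 40% but not a hit on visual review; inactive means activation not above 40% and no visual hit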;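 further: percent activation is computed from the nuclear over cytoplasmic p65 intensity ratio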
TNFa cytotox = HUVEC cytotoxicity counter-screen, TNF alpha stimulated. HUVEC TNFalpha-stimulated, Hoechst cell count, imaging. cell count reduction, % at 2 µM. 93,000 tested, 0.17% active. AID 848;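 active means cell count reduction exceeding the screen mean by over 5 SD, scaled to untreated wells per plate, cut at about 78% in these data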;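 further: cells counted after 24 h of TNF alpha exposure following the 1 h pretreatment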
NFkB transloc inh = blocks IL-1B driven NFkB nuclear translocation in HUVEC cells | 94,000 tested, 0.43% active | AID 796 | HUVEC IL-1B NFkB p65 nuclear translocation imaging | inhibition, % at 2 µM;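 active means inhibition above about 30% together with a positive call from visual inspection of the well image, limit read from the data; inconclusive means inhibition above a set limit but visual check negative; inactive means inhibition not above a set limit, visual check negative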;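 further: nuclear over cytoplasmic p65 intensity ratio measured by imaging; 0% = IL-1B stimulated DMSO wells and 100% = unstimulated DMSO wells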
VCAM1 TNFa inh = reduces TNF alpha induced VCAM1 expression in HUVEC; HUVEC TNFa-induced VCAM-1 immunofluorescence, high-content imaging; inhibition, % at 2 µM; 95,000 tested, 0.48% active;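 active means inhibition above the batch mean plus 3 SD, with images confirmed as a hit by eye, cut at about 37% in these data; inconclusive means inhibition above that limit but hit not confirmed in images; inactive means inhibition not above that limit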;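 further: 0% = TNF-stimulated DMSO wells and 100% = unstimulated control wells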
Starred values were filed as active, the others as inactive; ? = inconclusive; . = not tested or not shown. Most compounds without a hit are left out; they make up all but 1.7% or so of the library.

SMILES	HUVEC tox IL1B	E-sel TNF inh	NFkB transloc pot	TNFa cytotox	NFkB transloc inh	VCAM1 TNFa inh
CCSc1nnc([C@H](Cc2ccccc2)NC(=O)OC(C)(C)C)o1	-177	5	-8	-16	8	-18
COc1cc2[nH]c(=O)n(CCC(=O)NC3CCCC3)c(=O)c2cc1OC	.	-11	.	.	.	.
CCC1CCCCN1C(=O)CSc1nnc(-c2cccs2)o1 (stereo not drawn)	86*	-15	-97	-6	97*	19
COc1ccc(-c2cc(C(F)(F)F)nc(S(=O)(=O)CCC(=O)N3CCOCC3)n2)cc1	6	12	-6	20	6	98*
CCOC(=O)c1sc(=N)n(-c2ccc(OC)cc2)c1C	-23	64*	13	1	-13	4
COc1ccc(-c2cc3ccc(OCc4nn[nH]n4)cc3oc2=O)cc1OC	-1	-32	-2	77	2	51*
COc1cc(NC(=S)NC(C)=O)ccc1NC(=O)C(C)C	17	.	0	95*	0	68
CC(NC(=O)COc1ccc(Br)cc1)C(=O)O (stereo not drawn)	-14	9	6	-19	-6	-2
O=C(Nc1ccccc1N1CCOCC1)c1ccc(Cl)nc1	.	88*	.	.	.	.
CN(C)/C=C/C(=O)c1ncc(C(F)(F)F)cc1Cl	.	-34	.	.	.	.
O=C1c2cccc3c([N+](=O)[O-])ccc(c23)C(=O)N1c1nccs1	35	44	-10	29	10	76*
Cc1cc(C=C(C#N)C#N)c(C)n1-c1ccccc1	-2	27	9	5	-9	-2
CCc1nnc(SCC(=O)Nc2ccccc2Cl)nc1CC	.	-28	.	.	.	.
COc1ccc(/C=N/NC(=O)CC2N=C(Cc3ccccc3)NNC2=O)cc1OC (stereo not drawn)	.	-1	.	.	.	.
COc1ccc(/C=C/C(=O)c2cc(F)ccc2OC(=O)c2ccccc2)cc1OC	53	.	-24	76	24	97*
CCOc1cc(N2CCOCC2)c(OCC)cc1NC(=S)NCCCOC	.	4	.	.	.	.
CCOC(=O)c1cccc(Nc2nc(C)cc(C)n2)c1	83*	7	2	-2	-2	-8
COc1ccc(S(=O)(=O)N2CCC3(CC2)OCCO3)cc1	.	11	.	.	.	.
Cc1ccc(-c2onc3ccc(C4OCCO4)cc23)cc1	.	-14	.	.	.	.
CCN(CC)c1ccc(C2=NNC(=O)CC2C)cc1[N+](=O)[O-] (stereo not drawn)	-4	-39	15	52	-15	78*
Cc1cccc(N2CCN(CC(O)COCc3cccs3)CC2)c1C (stereo not drawn)	.	-17	.	.	.	.
CCCCc1c(C)c(C#N)c2[nH]c3ccccc3n2c1=O	8	4	-2	-6	2	-8
CCOc1ccc(N2CC(C(=O)NCCCN3CCOCC3)CC2=O)cc1 (stereo not drawn)	-15	50*	19	5	-19	14
O=C(c1ccc(COc2ccccc2Br)cc1)N1CCCCC1	0	-18	54*	-34	-54	18
CCOc1c2ccc(C(=O)NCc3ccc(C)cc3)cc2nn1CCOC	6	-33	-14	4	14	6
SMILES	HUVEC tox IL1B	E-sel TNF inh	NFkB transloc pot	TNFa cytotox	NFkB transloc inh	VCAM1 TNFa inh
CC(OC(=O)c1ccc2c(=O)n3c(nc2c1)CCCCC3)C(=O)Nc1ccc(F)cc1Cl (stereo not drawn)	.	-7	.	.	.	.
Cc1ccc(C)c(S(=O)(=O)N2CCCOC2CNC(=O)C(=O)NCc2ccncc2)c1 (stereo not drawn)	.	-6	.	.	.	.
CC(=O)NCCn1c(SCC(=O)NCCC(C)C)nc2ccccc2c1=O	2	14	-99	-9	99*	15
Cc1ccc(C)c(N2CCN(C(=O)c3ccc(CS(=O)(=O)c4ccccc4C)o3)CC2)c1	-23	-10	11	8	-11	20
COC(=O)C1=C(C)OC(N)=C(C#N)C1c1ccco1 (stereo not drawn)	-34	-8	16	0	-16	19
Nc1ccc(Nc2ccncc2[N+](=O)[O-])cc1	0	-27	14	-11	-14	9
CCOC(=O)c1c(C)[nH]c(C(=O)OCCOc2ccccc2C)c1C	.	67*	.	.	.	.
COc1ccc(NC(=O)C2CCCNC2)cc1OCC(C)C (stereo not drawn)	29	19	-11	-4	11	-11
COc1ccc(Cl)cc1S(=O)(=O)N1CCCC1	2	3	-7	-7	7	16
CCOC(=O)CCc1nc2ccccc2[nH]c1=O	2	63*	-5	-13	5	4
CN1C/C(=N\S(=O)(=O)c2ccccc2)N(C)C1=O	.	-22	.	.	.	.
COC(=O)c1ccccc1NC(=O)c1ccc(-c2cccc(Cl)c2)o1	25	44*	11	.	-11	.
O=C(c1ccco1)N1CCN(c2nc(C(F)(F)F)nc3c2nnn3Cc2ccccc2)CC1	12	-14	41*	-1	-41	0
Cc1c(C)c2ccc(Oc3ccc([N+](=O)[O-])cc3C(F)(F)F)c(C)c2oc1=O	-18	.	67*	15	-67	-12
Cc1cc(N2CCN(C)CC2)ccc1NC(=O)c1cccc(S(=O)(=O)N2CCc3ccccc3C2)c1	.	-21	.	.	.	.
Clc1ccc(OCc2nn3c(-c4ccncc4)nnc3s2)cc1	-18	-40	46*	-14	-46	15
CCOC(=O)c1cnc(SCC(=O)Nc2cc(OC)cc(OC)c2)nc1N	-22	-19	50*	-13	-50	13
CC(C)c1nc(SCC(=O)NCc2ccccc2)n[nH]1	-25	.	12	-23	-12	12
COc1ccc(NC2c3ncccc3C(=O)N2Cc2ccccc2)c(OC)c1 (stereo not drawn)	90*	17	16	-9	-16	8
CN(C)S(=O)(=O)c1cccc(C(=O)OCC(=O)Nc2ccccc2OC(F)F)c1	-2	-64	-6	-21	6	-16
CC(C)(C)c1ccc(S(=O)(=O)Nc2cccc(C3OCCCO3)c2)cc1	.	-54	.	.	.	.
CCN1CC=C2C(C#N)=C(N)C(C#N)(C#N)C(c3cc(Cl)ccc3Cl)C2C1 (stereo not drawn)	20	4	25	-12	-25	2
Cc1nnc2n(c1=O)N=C(c1ccc(Cl)cc1)CS2	.	6	.	.	.	.
CC(C)Cn1cnc2c1c(=O)n(CC(=O)Nc1ccc3c(c1)OCO3)c(=O)n2Cc1ccccc1	72*	71*	-33	13	33*	-1
O=C(c1ccc(N2CCCC2=O)cc1)N1CCN(c2ccccc2)CC1	-31	-25	44*	.	-44	.
Cc1nn(C)cc1S(=O)(=O)N1CCN(Cc2cccc(Cl)c2)CC1	.	-24	.	.	.	.
O=C(/C=C/N1CCOCC1)c1coc2ccccc12	-17	.	-8	-3	8	-16
Cc1ccc(N2CC(C(=O)Nc3cccnc3)CC2=O)cc1 (stereo not drawn)	28	.	-6	16	6	-2
COC(=O)c1sc2nc(-c3ccco3)ccc2c1N	23	-55	-7	.	7	.
CCc1ccccc1NC(=O)CSc1nc2n[nH]c(C)c2c(=N)n1-c1cccc(OC)c1	.	54*	.	-14	.	9

Bioassay records (PubChem BioAssay)
